FGF22 binding: FGF22 (human) thermal shift binding | activity (Tm shift, normalised), % at 9.99 µM | recombinant FGF22 thermal shift, SYPRO orange fluorescence; percent of sucrose octasulfate shift, DMSO zero | AID 651658 | 340,000 tested, 1.5% active;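 active = mean Tm shift, scaled 0 neutral to 100 positive control, at about 1.3% or above, every replicate too, limit read from the data; inconclusive = no clear call, values can overlap the other calls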
Target sequence (Q9HCT0 whole entry, looked up): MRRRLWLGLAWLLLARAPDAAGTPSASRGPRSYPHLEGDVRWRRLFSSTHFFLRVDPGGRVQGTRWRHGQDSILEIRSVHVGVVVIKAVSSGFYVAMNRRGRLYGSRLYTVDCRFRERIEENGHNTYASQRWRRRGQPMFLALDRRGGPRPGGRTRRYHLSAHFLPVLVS
MITF TRPM1 HTS: MITF TRPM1 promoter activation in melanoma cells; SK-MEL-5 TRPM1-promoter luciferase, 24 h; % of positive control, neutral wells = 0; activation, % at 12.5 µM; 300,000 tested, 0.75% active;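 active = mean activation of at least 80% with every replicate also reaching 80%; inconclusive = mean reaches 80% but some replicate falls short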;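 also: 0% = neutral control wells and 100% = parthenolide positive control wells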
Wnt bcat act: Wnt/beta-catenin pathway activation | Wnt/beta-catenin reporter cell assay, activator, plate reader | activation, % at 9.35 µM | 300,000 tested, 1.2% active | AID 743398; in the data active = activation above about 30%, passing the limit was not always enough; inconclusive = no clear call, values can overlap the other calls;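 also: 0% = neutral control wells and 100% = positive control wells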
AF4-AF9 inh: MLL-AF4/AF9 protein interaction inhibition | P42568 | AlphaScreen, biotin-AF4 peptide binding to FLAG-AF9 | inhibition, % at 10 µM | 350,000 tested, 0.47% active | AID 651704;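 active = every replicate reaching a set inhibition limit, whatever the replicate mean, cut at about 25% in these data; inconclusive = mean inhibition reaches that limit but some replicates miss it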;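 also: 0% = plate neutral control median and 100% = total signal loss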
SMARCA2 activ: SMARCA2 function activation, primary screen. MG213 cells, MMTV-luciferase reporter, dexamethasone, overnight. activation, % at 9.1 µM. 370,000 tested, 1% active; in the data active = activation above about 7.8%;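 also: 0% = vehicle wells and 100% = reference activator wells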
esBAF inh: SWI/SNF esBAF complex inhibition; reporter increase, % at 12.5 µM; 350,000 tested, 2% active; mouse ES cells, Bmi1-luciferase knock-in reporter, 24 h; 100% = twice the neutral-well signal; in the data active = activation above about 40%; inconclusive = no clear call, values can overlap the other calls;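 also: 0% = median of the plate's neutral control wells and 100% = double that signal; a rise in the Bmi1 reporter signal indicates esBAF inhibition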
* = called active by the depositor; ? = inconclusive; . = no result given. In the library only some 4.3% were active in any assay of this set; here they are far more common.

SMILES	FGF22 binding	MITF TRPM1 HTS	Wnt bcat act	AF4-AF9 inh	SMARCA2 activ	esBAF inh
CC(=O)c1cccc(Nc2ccc(Br)cc2)c1	0	.	18	-3	6	54*
CC(C)CNC(=O)C1(C)CCCCCN1C(=O)c1csnn1 (stereo unspecified)	0	.	-2	-1	-1	-3
O=C(CCl)Nc1ccccc1C(=O)NCc1ccccc1	43*	-27	0	-8	-6	.
COc1ccc(NC(=O)N(C)C[C@@H]2Oc3c(NS(C)(=O)=O)cccc3C(=O)N([C@@H](C)CO)C[C@@H]2C)cc1	0	.	.	-2	.	1
C=CCn1c(SCc2ccc(Cl)cc2)nc2cc(C(=O)N3CCC(C(N)=O)CC3)ccc2c1=O	21*	11	-1	5	-2	.
Cc1noc(C)c1S(=O)(=O)N(C)C[C@@H]1OCCCC[C@@H](C)Oc2ccc(NC(=O)NC(C)C)cc2C(=O)N([C@@H](C)CO)C[C@H]1C	0	.	.	-1	.	-4
CCCC(C)C(=O)Nc1ccc(Cl)cc1Cl (stereo unspecified)	.	16	.	.	0	.
C[C@H]1CN([C@@H](C)CO)S(=O)(=O)c2ccc(-c3cccc(C#N)c3)cc2O[C@H]1CN(C)C	0	.	.	-2	.	3
O=S1(=O)C=CCN1Cc1cn(Cc2ccc(C(F)(F)F)cc2)nn1	.	.	.	.	-3	.
CCOC(=O)c1c(NC(=O)CNCCO)sc(C)c1C	.	3	.	.	3	2
O=C(CSc1nc2ccccc2s1)N1CCCCC1	0	74	19	12	7	82*
CCc1c(C)nc(N)c(C#N)c1-c1ccccc1	0	-3	-13	0	-2	1
CNC(=O)C[C@@H]1CC[C@@H]2[C@@H](COc3ccc(NC(=O)c4ccccc4OC)cc3C(=O)N2C)O1	1	.	.	1	.	7
COc1ccc(/C=C/c2cc(O)cc(OC3OC(CO)C(O)C(O)C3O)c2)cc1 (stereo unspecified)	0	117*	49*	2	3	-34
Clc1ccc(/C=C/c2ncc3ccccn23)cc1	0	34	41*	1	3	.
COc1ccc(C(=O)NC(C(=O)NCC(=O)Nc2c(C)cccc2C)C(C)C)cc1 (stereo unspecified)	44*	7	-3	-10	0	-9
C[C@H](CO)N1C[C@H](C)[C@@H](CN(C)C(=O)Nc2ccc(F)cc2)Oc2cc(C#CC3(O)CCCC3)ccc2S1(=O)=O	0	.	.	-1	.	10
FC(F)(F)c1cccc(-c2cc3nc(NC4CCCCC4)ccn3n2)c1	0	.	-2	-2	-1	43*
Fc1cccc(F)c1/C=N/N1CCOCC1	0	13	1	-2	7.9*	.
CCCOc1ccc(C(=O)Nc2ccccc2[N+](=O)[O-])cc1	.	58	.	.	2	64*
COc1cccc(C2=CC(c3cccc(OC)c3OC)n3nnnc3N2)c1 (stereo unspecified)	.	12	.	.	1	47*
C[C@@]12C[C@@H]3C(=O)N(Cc4ccccc4)CC(=O)N3[C@@H]1N(S(=O)(=O)c1ccccc1)c1ccccc12	.	.	.	.	0	.
CO[C@@H]1CN(C)C(=O)c2ccc(NC(=O)C3CC3)cc2OC[C@@H](C)N(C(=O)CN2CCOCC2)C[C@H]1C	0	.	.	0	.	4
COc1cc(CC(=O)Nc2cc(S(=O)(=O)N3CCOCC3)ccc2N2CCCC2)cc(OC)c1OC	0	2	-2	3	2	0
Cc1ccc(NC(=O)Nc2ccccc2C(=O)NCc2ccccc2)cc1	.	48	.	.	3	51*
SMILES	FGF22 binding	MITF TRPM1 HTS	Wnt bcat act	AF4-AF9 inh	SMARCA2 activ	esBAF inh
COc1ccc(Cc2nc3c([nH]2)c(=O)n(C)c(=O)n3C)cc1OC	43*	4	-1	-40	1	-1
COc1ccccc1C(=O)Nc1ccc(C(=O)O)cc1	.	.	.	.	-1	-8
COC(=O)c1sc(NC(=O)c2ccc(C)o2)nc1C	1	49	26	-1	3	.
O=C(Nc1nnc(Cc2ccccc2)s1)c1ccco1	.	49	25	.	7	46*
C[C@H]1CN([C@@H](C)CO)C(=O)Cc2cc(NS(=O)(=O)c3cn(C)cn3)ccc2O[C@@H]1CN(C)S(=O)(=O)c1ccc(Cl)cc1	0	.	.	2	.	-5
CCCCOc1ccc(C(=O)N/C(=C\c2cccc([N+](=O)[O-])c2)C(=O)OCCC)cc1	.	-5	.	.	2	.
Cc1ccc(Cc2c(-c3ccccc3)nc3cc(C)ccn23)cc1	0	.	1	3	2	42*
Cc1cc2nc(-c3ccc(SCC(=O)Nc4ccc(S(=O)(=O)N5CCCC5)cc4)nc3)[nH]c2cc1C	.	27	47*	.	6	.
c1ccc(CSc2nnc(NC3=NCCCCC3)s2)cc1	.	.	.	.	5	41*
CCCN1CNC(=S)N(c2ccc(C)cc2C)C1	0	.	-1	-4	-3	.
CCN(CC)C(=O)c1cccc(-c2csc(C(O)c3ccco3)n2)c1 (stereo unspecified)	0	.	-2	-3	-3	-1
CC(=O)c1ccc2c(c1)Nc1ccccc1S2	.	-1	.	.	1	.
CN1[C@@H]2c3ccc(-c4cccnc4)c(=O)n3C[C@H]1[C@H](CO)[C@H]2C(=O)NCCc1ccccc1	.	.	.	.	.	1
S=c1nccc(-c2ccc3c(c2)CCO3)[nH]1	0	.	1	.	-3	.
COc1cccc2sc(N(CCCN(C)C)C(=O)c3ccc(S(=O)(=O)N4CCc5ccccc5C4)cc3)nc12	0	-47	-4	29*	-1	.
CCC(=O)N1CC2(C1)CN(C(=O)c1ccccn1)[C@H](CO)c1c2c2ccc(OC)cc2n1C	0	.	.	4	.	.
CC(C)CN1CCC(=O)N(CCSc2ccccc2)CC1	0	73	42*	1	2	7
COc1ccc2nc(NC(=O)c3ccc(F)cc3)sc2c1	0	68	23	-15	1	55*
O=C1C(C=NCc2ccccn2)=C(O)c2ccccc21	1	50	-2	-24	7	73*
Cc1ccc(S(=O)(=O)/N=C(/NC(=S)Nc2ccccc2)c2ccccc2)cc1	.	44	?	.	2	55*
Nn1c(SCC(=O)N2CCCC2)nnc1C1CCCCC1	0	.	-2	-1	0	3
Cc1ccc(S(=O)(=O)CCC(=O)NCCN2C(=O)S/C(=C\c3ccccc3)C2=O)cc1	.	0	-1	.	5	45*
